Drawing on PubChem BioAssay (EPA / NIEHS), this text covers outcome and AC50 for 14 compounds.

Records with an inconclusive call do not appear. Calls of active or inactive are those of the source. Rule for the calls, unless noted: active = hit-call score of the fitted dose curve at least 0.9, where 1 is the maximum; inconclusive = response in the unintended direction; inactive = score below 0.9.

For assay [1], the target named is PGR (gene 5241) (UniProt P06401). Kind of assay: TOX21_PR_BLA_Followup_Antagonist_ratio: Tox21 HEK293 Progesterone Receptor (PR) Antagonism Beta-lactamase Follow-Up Assay, Ratio (AID 2283934). In outline:
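PR-UAS-bla HEK293T cells, 3,000/well in 2% charcoal-stripped FBS, given compound plus 1nM R5020 agonist for 16 hr at 37C. Beta-lactamase FRET substrate 2 hours, ratio cleaved/uncleaved fluorescence; viability by CellTiter-Glo in same wells.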

Assay [2] can be described thus: TOX21_PR_BLA_Followup_Agonist_viability: Viability Assessment in the Tox21 HEK293 Progesterone Receptor (PR) Agonism Beta-lactamase Follow-Up Assay (AID 2283935).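 Note: signal loss means lower viability so actives are cytotoxic.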 The procedure, abridged: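 PR-UAS-bla HEK293T cells in 2% charcoal-stripped FBS medium, plated 6 hr before compound addition, exposed 16 hr at 37C. Viability read by CellTiter-Glo ATP luminescence after 30 min at room temperature, in the same wells as the beta-lactamase readout.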

Assay [3] can be described thus: TOX21_PR_BLA_Followup_Antagonist_viability: Viability Assessment in the Tox21 HEK293 Progesterone Receptor (PR) Antagonism Beta-lactamase Follow-Up Assay (AID 2283936).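 Note: hits lower the luminescence signal meaning cytotoxicity.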 In outline: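 PR-UAS-bla HEK293T cells (3,000/well, 2% charcoal-stripped FBS) given compound plus R5020 agonist, 16 h at 37C. CellTiter-Glo added after bla read, 30 min at room temperature; luminescence loss indicates cytotoxicity.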

The target in assay [4] is PGR (gene 5241) (UniProt P06401). Put plainly: TOX21_PR_LUC_Followup_Agonist: Tox21 HEK293 Progesterone Receptor (PR) Agonism Luciferase Follow-Up Assay (AID 2283937; active = hit-call score of the fitted dose curve at least 0.9, where 1 is the maximum; inactive = score below 0.9). In outline:
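HEK293-PR-A-luc cells, conditioned 5 days in 10% charcoal-stripped FBS medium, seeded 3,000/well for 5 h, then compound-treated 16 h at 37C. ONE-Glo luminescence read after 30 min at room temperature; gain of signal versus DMSO.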

The target is the same in assay [5]. Put plainly: TOX21_PR_LUC_Followup_Antagonist: Tox21 HEK293 Progesterone Receptor (PR) Antagonism Luciferase Follow-Up Assay (AID 2283938).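 Note: curve fitted upward as signal gain over DMSO baseline despite antagonist label.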 The procedure, abridged:
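HEK293-PR-A-luc cells, 3,000/well, preincubated 5 h at 37C before compound addition in DMSO; 16 h compound exposure at 37C. ONE-Glo luciferase luminescence read after 30 min at room temperature, fitted relative to DMSO baseline.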

A short description of assay [6]: TOX21_PR_LUC_Followup_Antagonist_viability: Viability Assessment in the Tox21 HEK293 Progesterone Receptor (PR) Antagonism Luciferase Follow-Up Assay (AID 2283940). In outline: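 HEK293-PR-A-luc cells kept in charcoal-stripped FBS medium were plated 5 h before compound addition, then exposed 16 h at 37C; viability read as cellular ATP by luciferase luminescence, loss of signal indicating cytotoxicity.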

Assay [7] in a line: TOX21_PR_LUC_Followup_Agonist_viability: Viability Assessment in the Tox21 HEK293 Progesterone Receptor (PR) Agonism Luciferase Follow-Up Assay (AID 2283941).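 Note: loss of signal means cytotoxicity so actives lower viability.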 The procedure, abridged:
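HEK293-PR-A-luc cells, kept in 10% charcoal-stripped FBS medium, were treated with compounds for 16 h at 37C. Viability read as cellular ATP by luciferase-coupled luminescence; loss of signal indicates cytotoxicity.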

The target in assay [8] is Thyroid hormone receptor alpha (Rattus norvegicus) + Thyroid hormone receptor beta (Rattus norvegicus) (UniProt P18113+P63059). Kind of assay: TOX21_TR_LUC_GH3_Antagonist_Followup: Tox21 GH3 Thyroid Hormone Receptor Antagonism Luciferase Follow-Up Assay (AID 2283942). The procedure, abridged:
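Confirmatory qHTS, antagonist mode: T3 (1.0 nM final) + test cpd, 15 conc, 92 uM–5nM final, GH3 rat pituitary line, 24 h, 37C. Luc reporter, RLU vs DMSO.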

For assay [9], the target named is THRB (gene 7068) (UniProt P10828). Put plainly: TOX21_TRB_BLA_Antagonist_Followup_ratio: Tox21 Thyroid Hormone Receptor beta Antagonism Beta-lactamase (BLA) Follow-Up Assay, Ratio (AID 2283958). In outline: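 HEK293T cells with a GAL4-TRb LBD fusion and UAS-bla reporter, 3,000 cells/well in phenol red-free DMEM with 2% charcoal-stripped FBS. Exposed 18 h at 37C to 11 concentrations in triplicate; CCF4 460:530 nm ratio after 2 h, DMSO-referenced.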

Assay [10] is described as follows: TOX21_TRB_BLA_Antagonist_Followup_viability: Viability Assessment in the Tox21 Thyroid Hormone Receptor beta Antagonism Beta-lactamase (BLA) Follow-Up Assay (AID 2283961). The procedure, abridged:
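HEK293T cells with GAL4-human TRβ LBD and UAS-bla reporter, 3,000 cells/well in 2% charcoal-stripped FBS medium; 11-point concentrations in triplicate, 18 h at 37C. Viability from ATP by CellTiter-Glo luminescence, 30 min RT, same plates.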

Assay [11] has as its target Retinoic acid receptor RXR-alpha (Homo sapiens) (UniProt P19793). Kind of assay: TOX21_TR_RXR_BLA_Antagonist_Followup_ratio: Tox21 Thyroid Hormone Receptor beta Retinoid X Receptor alpha (RXRa) Antagonism Beta-lactamase (BLA) Follow-Up Assay, Ratio (AID 2283972). The procedure, abridged: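 RXRa-UAS-bla HEK293T cells, 2,500/well in phenol red-free DMEM with 2% charcoal-stripped FBS, 5 h attachment, then compounds (11 concentrations, triplicate) for 16 h at 37C; FRET-B/GCCF4-AM substrate 2 h RT; 460:530 nm ratio, loss of signal vs DMSO.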

A short description of assay [12]: TOX21_TR_RXR_BLA_Antagonist_Followup_viability: Viability Assessment in the Tox21 Thyroid Hormone Receptor beta Retinoid X Receptor alpha (RXRa) Antagonism Beta-lactamase (BLA) Follow-Up Assay (AID 2283979). In outline: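 Follow-up compounds (11 concentrations, triplicate) were incubated 16 h at 37C/5% CO2 with HEK293T RXRa-bla cells seeded at 2,500/well in charcoal-stripped-serum medium. ATP content by CellTiter-Glo luminescence gave viability; curves fitted in both directions against DMSO.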

Assay [13] addresses THRB (gene 7068) (UniProt P10828). Kind of assay: TOX21_TRB_COA_Antagonist_Followup_ratio: Tox21 Thyroid Hormone Receptor beta Antagonism through Coactivator Recruitment Follow-Up Assay, Ratio (AID 2283967). The procedure, abridged: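 Test compound was incubated with 5.0 nM GST-TRβ LBD in 0.10% BSA. Then 200 nM fluorescein-SRC-2 peptide and 2 nM terbium anti-GST antibody were added. TR-FRET (520:495 nm) was measured and normalized to DMSO and T3 controls.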

Assay [14] is described as follows: CCTE_Harrill_HTTr_Viability_MCF7: CCTE's 6-hour Cell Viability Assessment for the High-Throughput Transcriptomics (HTTr) Platform, in MCF-7 cells cultured in DMEM + 10% fetal bovine serum, Harrill Lab (AID 2284010; active = hit-call score of the fitted dose curve at least 0.9, where 1 is the maximum; inactive = score below 0.9). In outline:
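MCF-7 cells in DMEM + 10% FBS, 384-well, exposed 6 h to an eight-point dilution series. Membrane integrity scored by high-content imaging of propidium iodide exclusion; bidirectional fit versus DMSO.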

Assay [15] in a line: CCTE_Harrill_HTTr_Apoptosis_MCF7: CCTE's 6-hour Apoptosis Assessment for the High-Throughput Transcriptomics (HTTr) Platform, in MCF-7 cells cultured in DMEM + 10% fetal bovine serum, Harrill Lab (AID 2284011; active = hit-call score of the fitted dose curve at least 0.9, where 1 is the maximum; inactive = score below 0.9). The procedure, abridged: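 MCF-7 cells in DMEM + 10% FBS exposed 6 h to chemicals over an eight-point dilution series. Caspase-3/7 activation imaged by high-content CellEvent Green staining; fitted bidirectionally versus DMSO.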

Assay [16] is described as follows: CCTE_Harrill_HTTr_CellCount_MCF7: CCTE's Cell Proliferation Assessment for the High-Throughput Transcriptomics (HTTr) Platform, Harrill Lab (AID 2284012).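 Note: cells exposed to compound for six hours; intended direction is loss of nuclei count meaning fewer cells.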 In outline: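 MCF7 cells exposed 6 hours to an eight-point dilution series; Hoechst-stained nuclei counted by high-content imaging. Bidirectional curve fitting against DMSO baseline.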
Assay [17] has as its target Nucleoli Translocation, AR (gene 367) (UniProt P10275). Kind of assay: UPITT_HCI_U2OS_AR_TIF2_Nucleoli_Antagonist: University of Pittsburgh U2OS Androgen Receptor-Transcriptional Intermediary Factor 2 (AR-TIF2) Antagonism High Content Imaging Assay for Nucleoli Translocation (AID 2283997). In outline:
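Measured quantity was AR-RFP fluorescence localized to nucleoli in engineered U2OS cells also bearing TIF2-GFP, acquired on automated high-content imagers. Primary testing used 20 uM compound; actives were confirmed in triplicate wells.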

For assay [18] the target is unchanged. Kind of assay: UPITT_HCI_U2OS_AR_TIF2_Nucleoli_Agonist: University of Pittsburgh U2OS Androgen Receptor-Transcriptional Intermediary Factor 2 (AR-TIF2) Agonism High Content Imaging Assay for Nucleoli Translocation (AID 2283998). In outline:
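U2OS cells expressing RFP-tagged human AR and GFP-tagged TIF2; red fluorescence in nucleoli quantified by high-content imaging. Primary screen at 20 uM final (0.2% DMSO); concentration-response 0.195–50 uM (0.5% DMSO), fitted upward versus DMSO.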

The target in assay [19] is Ratio of Nucleoli Translocation and Cytoplasm, AR (gene 367) (UniProt P10275). Put plainly: UPITT_HCI_U2OS_AR_TIF2_Nucleoli_Cytoplasm_Ratio_Agonist: University of Pittsburgh U2OS Androgen Receptor-Transcriptional Intermediary Factor 2 (AR-TIF2) Agonism High Content Imaging Assay for Ratio of Nucleoli Translocation and Cytoplasm (AID 2284000).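 Note: hits raise the red nucleolar to cytoplasm ratio above vehicle.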 In outline:
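Read-out first: nucleolar-to-cytoplasm ratio of red (AR-RFP) signal, quantified by high-content imaging in U2OS cells co-expressing TIF2-GFP. Activity is scored as signal increase over DMSO. Single-point screening used 20 uM final (0.2% DMSO).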

Chain of Retinoic acid receptor RXR-alpha (Homo sapiens) (P19793 whole entry, looked up): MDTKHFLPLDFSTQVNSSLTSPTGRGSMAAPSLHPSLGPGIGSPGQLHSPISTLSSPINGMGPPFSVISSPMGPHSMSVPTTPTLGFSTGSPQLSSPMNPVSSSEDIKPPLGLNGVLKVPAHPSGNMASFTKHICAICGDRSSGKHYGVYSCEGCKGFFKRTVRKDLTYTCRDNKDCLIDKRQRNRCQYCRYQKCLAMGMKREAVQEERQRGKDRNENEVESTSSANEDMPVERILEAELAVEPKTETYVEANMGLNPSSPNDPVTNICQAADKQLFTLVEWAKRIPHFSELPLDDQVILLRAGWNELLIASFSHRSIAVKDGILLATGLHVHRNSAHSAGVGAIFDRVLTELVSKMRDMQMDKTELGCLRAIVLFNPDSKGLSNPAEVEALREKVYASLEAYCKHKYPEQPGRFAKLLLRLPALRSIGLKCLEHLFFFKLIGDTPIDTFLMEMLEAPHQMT
Chain of THRB (gene 7068) (P10828 whole entry, looked up, the tested form may be a part): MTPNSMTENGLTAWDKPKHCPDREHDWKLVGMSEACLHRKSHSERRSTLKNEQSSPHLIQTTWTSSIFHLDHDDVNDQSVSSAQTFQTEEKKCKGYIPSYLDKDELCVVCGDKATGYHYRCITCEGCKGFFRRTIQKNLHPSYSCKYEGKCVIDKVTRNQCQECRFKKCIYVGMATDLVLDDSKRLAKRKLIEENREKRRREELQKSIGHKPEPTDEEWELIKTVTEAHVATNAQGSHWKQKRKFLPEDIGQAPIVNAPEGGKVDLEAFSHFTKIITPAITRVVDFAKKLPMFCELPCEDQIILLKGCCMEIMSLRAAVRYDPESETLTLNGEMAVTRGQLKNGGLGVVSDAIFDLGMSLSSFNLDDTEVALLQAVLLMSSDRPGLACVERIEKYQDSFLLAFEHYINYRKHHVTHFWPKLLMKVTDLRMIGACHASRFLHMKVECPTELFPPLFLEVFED
Chain of PGR (gene 5241) (P06401 whole entry, looked up): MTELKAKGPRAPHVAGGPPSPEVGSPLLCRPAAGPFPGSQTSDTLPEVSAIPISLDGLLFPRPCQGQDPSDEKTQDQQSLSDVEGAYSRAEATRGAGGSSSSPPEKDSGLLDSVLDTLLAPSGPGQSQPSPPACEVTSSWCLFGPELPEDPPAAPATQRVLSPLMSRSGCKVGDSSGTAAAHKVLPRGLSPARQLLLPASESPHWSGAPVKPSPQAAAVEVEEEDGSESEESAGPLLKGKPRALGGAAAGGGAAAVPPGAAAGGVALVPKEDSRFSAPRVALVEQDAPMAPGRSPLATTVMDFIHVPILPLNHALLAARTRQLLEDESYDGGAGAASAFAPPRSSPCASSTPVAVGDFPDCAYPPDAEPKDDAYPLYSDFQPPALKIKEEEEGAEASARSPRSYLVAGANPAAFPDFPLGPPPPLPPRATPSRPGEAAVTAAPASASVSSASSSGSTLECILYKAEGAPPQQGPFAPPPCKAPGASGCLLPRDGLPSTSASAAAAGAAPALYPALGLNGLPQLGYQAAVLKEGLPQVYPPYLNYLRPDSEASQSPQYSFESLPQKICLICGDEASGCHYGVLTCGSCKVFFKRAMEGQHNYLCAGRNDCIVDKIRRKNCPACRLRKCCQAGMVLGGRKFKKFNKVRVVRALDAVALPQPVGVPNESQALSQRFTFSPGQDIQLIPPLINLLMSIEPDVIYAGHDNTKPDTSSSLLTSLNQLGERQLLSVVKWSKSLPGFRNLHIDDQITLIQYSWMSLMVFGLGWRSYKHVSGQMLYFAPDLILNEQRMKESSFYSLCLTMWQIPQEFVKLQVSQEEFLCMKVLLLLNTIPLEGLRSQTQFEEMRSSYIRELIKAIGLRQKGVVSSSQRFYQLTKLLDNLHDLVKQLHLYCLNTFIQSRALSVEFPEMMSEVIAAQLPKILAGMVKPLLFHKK
Chain of Nucleoli Translocation, AR (gene 367) (P10275 whole entry, looked up): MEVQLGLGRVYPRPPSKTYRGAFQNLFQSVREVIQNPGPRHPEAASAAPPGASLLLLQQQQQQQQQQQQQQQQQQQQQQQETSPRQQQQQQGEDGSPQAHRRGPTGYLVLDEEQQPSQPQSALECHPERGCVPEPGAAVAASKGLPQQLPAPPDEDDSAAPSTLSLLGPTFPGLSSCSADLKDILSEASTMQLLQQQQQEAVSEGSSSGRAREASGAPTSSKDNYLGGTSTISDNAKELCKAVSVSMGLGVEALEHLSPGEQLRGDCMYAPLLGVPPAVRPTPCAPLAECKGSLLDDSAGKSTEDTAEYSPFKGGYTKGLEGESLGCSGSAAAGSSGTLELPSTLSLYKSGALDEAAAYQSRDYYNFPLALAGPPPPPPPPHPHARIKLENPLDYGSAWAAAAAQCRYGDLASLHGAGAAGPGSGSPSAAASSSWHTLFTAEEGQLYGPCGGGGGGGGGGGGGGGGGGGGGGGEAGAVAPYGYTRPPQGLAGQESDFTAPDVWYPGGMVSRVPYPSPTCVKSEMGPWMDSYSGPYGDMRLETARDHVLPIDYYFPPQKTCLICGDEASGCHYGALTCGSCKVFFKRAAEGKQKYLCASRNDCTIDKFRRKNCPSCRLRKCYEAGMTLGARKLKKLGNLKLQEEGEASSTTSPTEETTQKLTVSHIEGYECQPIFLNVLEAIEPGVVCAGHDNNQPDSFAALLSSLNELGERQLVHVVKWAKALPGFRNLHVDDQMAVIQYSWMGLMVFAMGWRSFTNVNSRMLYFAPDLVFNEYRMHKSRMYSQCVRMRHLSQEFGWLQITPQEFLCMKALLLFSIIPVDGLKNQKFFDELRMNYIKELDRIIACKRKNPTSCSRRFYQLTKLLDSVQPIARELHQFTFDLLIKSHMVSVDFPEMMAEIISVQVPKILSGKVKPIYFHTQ
Chain of Ratio of Nucleoli Translocation and Cytoplasm, AR (gene 367) (P10275 whole entry, looked up): as above

Take `CCC(=O)O[C@]1(C(=O)COC)[C@@H](C)C[C@H]2[C@@H]3CCC4=CC(=O)C=C[C@]4(C)C3(F)[C@@H](O)C[C@@]21C` (stereo partly drawn): the result (in the assay with PGR (gene 5241) [1]; in [2]; in assay [3]; in the assay with PGR (gene 5241) [5]; in assay [6]; in assay [7]) was inactive. In the assay with PGR (gene 5241) [4], the AC50 – broadly, the midpoint of the concentration-response curve, whichever way the signal moves – is 0.0067 µM (active).

For `O=C1c2ccccc2-c2n[nH]c3cccc1c23`, the outcome (in [8]; with THRB (gene 7068) [9]; in assay [10]; in assay [11]; in assay [12]) was inactive.

In the case of `C/C=C1\C(=O)C[C@H]2[C@@H]3CCC4=CC(=O)CC[C@]4(C)[C@H]3CC[C@]12C`, the call (in [2]; in the assay with PGR (gene 5241) [5]; in assay [6]; in assay [7]) was inactive.

In the case of `CCCC(=O)O[C@]1(C(=O)CO)CC[C@H]2[C@@H]3CCC4=CC(=O)CC[C@]4(C)[C@H]3[C@@H](O)C[C@@]21C`, the call (in [2]; in the assay with PGR (gene 5241) [5]) was inactive.

As for `COc1cc(NCc2ccc3nc(N)nc(N)c3c2C)cc(OC)c1OC`, the outcome (in assay [8]; with THRB (gene 7068) [9]; with THRB (gene 7068) [13]) was inactive. In addition, the AC50 is 1.46 µM (active) in assay [10], 1.76 µM (active) in [11] and 1.77 µM (active) in [12].

As to `Cc1nc2ccc(CN(C)c3ccc(C(=O)N[C@@H](CCC(=O)O)C(=O)O)s3)cc2c(=O)[nH]1`, the outcome (in [8]; with THRB (gene 7068) [9]; with THRB (gene 7068) [13]; in [12]) was inactive.

Turning to `C#C[C@]1(O)CC[C@H]2[C@@H]3CCC4=C(CCC(=O)C4)[C@H]3CC[C@@]21C`, the outcome (in assay [8]; with THRB (gene 7068) [9]; in assay [10]; in the assay with THRB (gene 7068) [13]; in assay [12]) was inactive.

Consider `COC(=O)Nc1nc2ccc(S(=O)c3ccccc3)cc2[nH]1` (stereo not drawn), for which the outcome (in assay [8]; with THRB (gene 7068) [9]; in assay [10]; with THRB (gene 7068) [13]; in [11]; in assay [12]) was inactive. Also, the outcome in assay [14], in assay [15] and in assay [16] was inactive.

On to `O=c1[nH]c(=O)n([C@H]2C[C@H](O)[C@@H](CO)O2)cc1C(F)(F)F`, for which the result (in assay [8]; with THRB (gene 7068) [9]; in assay [10]; in assay [12]) was inactive.

`CC(=O)OCC(=O)[C@@]1(O)CC[C@H]2[C@@H]3CCC4=CC(=O)CC[C@]4(C)[C@H]3C(=O)C[C@@]21C`: the outcome (in the assay with PGR (gene 5241) [1]; in assay [2]; in assay [3]; with PGR (gene 5241) [4]; in the assay with PGR (gene 5241) [5]; in assay [6]) was inactive. For the same compound, the outcome in [7] was inactive.

Consider `CCCCCCCCCCCC[N+](C)(C)[O-]`, for which, in assay [14], the result was inactive.

Turning to `CCCCC(C)=O`, the compound was called inactive in assay [17], in assay [18], in [19], in assay [14] and in assay [15].

`CCC(=O)Oc1ccc2c(c1)CC[C@@H]1[C@@H]2CC[C@@]2(C)[C@H]1C[C@@H](OC(=O)CC)[C@@H]2OC(=O)CC`: the AC50 in the assay with PGR (gene 5241) [1] was 2.81 µM (active); in the assay with PGR (gene 5241) [4], 16.8 µM (active). Further, the compound was called inactive (in assay [2]; in [3]; in the assay with PGR (gene 5241) [5]; in assay [6]; in [7]).

`CC(=O)O[C@@H]1CC2C3CCc4cc(OC(=O)c5ccccc5)ccc4C3CCC2(C)[C@H]1OC(C)=O` (stereo partly drawn): the AC50 is 5.65 µM (active) with PGR (gene 5241) [1], 20.1 µM (active) in the assay with PGR (gene 5241) [4] and 1.05 µM (active) with PGR (gene 5241) [5]. The call in assay [2], in [3], in assay [6] and in assay [7] was inactive.
